Assay results published in PubChem BioAssay AID687014 (The Scripps Research Institute Molecular Screening Center, 2013).
Out of some 370,000 compounds screened, about 6,800 (1.8%) were called active. The list comes from a sample in which actives are over-represented; it also holds similar structures and randomly drawn compounds. Unmarked numbers belong to inactive results.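 How the source made its calls: active means activation above a cutoff set at the mean of all screened compounds plus 3 SD (cut at about 10% in these data); inactive means the rest.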

These compounds were tested on Nuclear hormone receptor DAF-12 (Heterodera glycines), GAL4 fusion (assay: H. glycines DAF-12 receptor agonists, primary screen, cell-based, luminescence, HEK293, GAL4 fusion, UAS-luciferase (AID 687014;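 further: 0% = DMSO wells and 100% = sodium butyrate wells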)). Conditions: HEK293 GAL4-hgDAF12 UAS-luciferase reporter, agonist luminescence; at 6.8 µM; active compounds read high; normalized to butyrate control.

| Compound | activation |
| --- | --- |
| CC(=O)Nc1nc2ncccn2c1-c1ccc(C(F)(F)F)cc1 | 0.34% |
| O=C(CCSc1ccccc1)N1CCN(c2ccccc2F)CC1 | 14.2% (active) |
| CONc1nc2nonc2nc1NOC | -3.04% |
| COc1ccc(-c2cc(C3CCN(c4ncccc4[N+](=O)[O-])CC3)[nH]n2)cc1 | -1.82% |
| Cc1cc(Cl)ccc1OCc1nc(-c2ccncc2)no1 | 14% (active) |
| Cc1ccc2nc(/C(C#N)=C\c3ccc(OC(=O)c4cccs4)cc3)[nH]c2c1 | 10.6% (active) |
| COc1ccc(C(NC(=O)C2CCN(CCCc3ccccc3)CC2)c2cccs2)cc1 (stereo not given) | -0.24% |
| Cc1ccc(-n2ncc3c(=O)n(-c4ccc(C)c(C)c4)c(-c4ccco4)nc32)cc1 | 3.84% |
| CCCNC(=O)c1c(Cl)cnn1-c1ccc(C)cc1 | 14.5% (active) |
| O=C(NCC1CCCO1)c1cc2c(s1)CCCC2 (stereo not given) | 7.29% |
| CCCCCCCCN1C(=O)[C@@H](CC(=O)NCc2ccccc2)C[C@@]2(C(=O)OC)C1=C[C@H](C(C)(C)C)O[C@@H]2C | -1.53% |
| Nc1nonc1-n1nnc(C(=O)N/N=C/c2ccc(Cl)cc2)c1-c1ccc2c(c1)OCO2 | -0.85% |
| Cc1ccc(NC(=O)C(=O)NCc2ccco2)c(C)c1 | 6.27% |
| O=C(NCCCn1ccnc1)c1cc(-c2ccccc2)on1 | 46% (active) |
| Cc1ccsc1C(=O)NC1CCCCC1C (stereo not given) | -0.72% |
| COc1cc(OC)c(-n2cc(-c3ccc(Cl)cc3)[nH]c2=O)cc1Cl | -2.27% |
| O=C(NCc1cccc(CNC(=O)Nc2cccc(O)c2)c1)Nc1cccc(O)c1 | -0.42% |
| O=C(CN1CCC(NC(=O)NCc2ccccc2)CC1)Nc1ccc2c(c1)OCCO2 | 1.23% |
| CC(=O)Nc1ccc(C(=O)CSc2nc3ccc(C)cc3[nH]2)cc1 | 8.98% |
| Cc1ccc(Cn2cc(COC(=O)N(C)Cc3ccccc3)nn2)cc1 | 0.1% |
| Fc1ccccc1-c1cc2cc3c(cc2cn1)OCO3 | 16.3% (active) |
| Cc1cc(C)nc(NC(=S)N2CCN(c3ccc(C(F)(F)F)cn3)CC2)c1 | -6.42% |
| Cc1ccc(-n2c(SCC(=O)Nc3ccc(S(=O)(=O)Nc4nccs4)cc3)nnc2-c2ccncc2)cc1 | -0.9% |

| Compound | activation |
| --- | --- |
| COc1ccc(Cc2nc3ccc(C(=O)NCC4CCOCC4)cc3o2)cc1OC | 2.3% |
| COc1ccc2nc3n(c(=O)c2c1)-c1ccc(Cl)cc1C(=O)NC3Cc1ccccc1 (stereo not given) | -2.62% |
| C=CCN1C(=O)[C@@H](CC(=O)N2CCN(C(=O)OCC)CC2)[C@]2(C(=O)OCC)CCCCC/C=C/12 | -0.26% |
| COc1ccc(CCC(C)N2CCc3ccccc3C2)cc1 (stereo not given) | 1.85% |
| O=C(NC1CCCCN(Cc2cccc(C(F)(F)F)c2)C1=O)c1ccccc1I (stereo not given) | -2.42% |
| CCSc1nnc(NC(=O)c2ccc(C)cc2)s1 | 14.4% (active) |
| CC(CO)N1CCS(=O)(=O)CC1 (stereo not given) | 0.38% |
| Cc1cc(N)n2nc(-c3ccc(C(C)(C)C)cc3)cc2n1 | 20% (active) |
| O=C(Nc1ccccc1Cl)/C(Cl)=C(\Cl)S(=O)c1ccccc1 (stereo not given) | -20.1% |
| N#Cc1ccc(OCC(=O)Nc2nc(-c3ccccn3)cs2)cc1 | -6.22% |
| CCC(=O)Nc1ccc2c(c1)C(=O)N(C)[C@@H]1CC[C@@H](CC(=O)NCCc3ccccc3)O[C@H]1CO2 | 0.93% |
| Cc1ccccc1Nc1nc(N)nc(CSc2ccccc2)n1 | 16.4% (active) |
| Cc1ccoc1C(=O)Nc1cccc(Oc2ccccc2)c1 | 11.7% (active) |
| O=C(Cn1c(-c2cncs2)nc2ccccc21)NC1CCCC1 | 0.16% |
| CCOC(=O)C1CCN(C(=O)COC(=O)C2CCN(S(=O)(=O)c3ccc4c(c3)OCCO4)CC2)CC1 | 1.65% |
| CC(NC(=O)COC(=O)c1ccc2ccccc2n1)c1ccccc1 (stereo not given) | 5.11% |
| Cc1cccc(OCC(=O)Nc2ccc(C(=O)O)cc2NC(=O)COc2cccc(C)c2)c1 | -2.94% |
| Brc1ccc(/C=N/N2CCN(C3c4ccccc4-c4ccccc43)CC2)s1 | 0.61% |
| C/C(=N/O)c1ccc(N2C(=O)C3C4C=CC(C3C2=O)C2C3C(=O)N(c5ccc(/C(C)=N/O)cc5)C(=O)C3C42)cc1 (stereo not given) | -2.43% |
| CCOC(=O)Cn1c2c(n(-c3ccc(F)cc3)c1=O)C=C(c1ccccc1)[C@@H](C)C(C(=O)N(C)C1CCCCC1)=C2 | -2.75% |
| N#Cc1ccc(C2N=C(c3ccccc3)NO2)cc1 (stereo not given) | 9.37% |
| Cc1ccc2oc(C(=O)N3CCN(C)C[C@@H]3C(C)C)c(C)c2c1 | 2.43% |
